From PubChem BioAssay
Only some compounds are listed: those with a hit (about 11% of all), similar ones and a draw of the others.
Tau fluor cs: counter-screen for tau fibril formation inhibitors. tau K18 P301L Alexa594 fluorescence, heparin fibrillization. Potency, µM (titrated, usually from 57.7 µM), for the others: top-dose activity change, negative = decrease. 0.93% of 280,000 active; further: potency means the concentration at half of the fitted maximal effect; nearly all actives have a fitted effect of over 55% in size
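Human K18 P301L tau (15 uM unlabeled plus 0.24 uM Alexa 594-labeled, final) in 100 mM sodium acetate pH 7 was mixed with compound and 20 uM heparin and incubated 6 hr at 37 C.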
G9a block: blocks human histone lysine methyltransferase G9a; Q96KQ7; G9a H3K9 monomethylation, AlphaScreen, 2 h; Potency, µM (highest dose often 102 µM), for inactives: at the top dose activity, negative = inhibition, most hits filed as inhibitors; 8.8% of 350,000 active; further: potency means the concentration at half of the fitted maximal effect; nearly all actives have a fitted effect of over 75% in size
Target sequence (Q96KQ7 913-1193 limits assumed): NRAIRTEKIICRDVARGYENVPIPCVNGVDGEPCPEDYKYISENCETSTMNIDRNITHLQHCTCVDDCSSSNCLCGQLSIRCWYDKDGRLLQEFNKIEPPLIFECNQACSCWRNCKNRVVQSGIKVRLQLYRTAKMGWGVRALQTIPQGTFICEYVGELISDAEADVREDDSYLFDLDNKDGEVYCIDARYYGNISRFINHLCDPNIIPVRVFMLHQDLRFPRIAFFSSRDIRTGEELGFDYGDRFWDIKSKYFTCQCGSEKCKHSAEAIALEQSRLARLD
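Enzyme 20 nM + cpd, 15 min RT; add b-H3K9 pep 500 nM / SAM 20 uM; 2 h RT; anti-H3K9me1 Ab 0.5 ug/mL + SA donor / anti-rabbit acceptor beads 20 ug/mL each, 10 min; AlphaScreen read.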
Coupling enz: counter-screen for Giardia aldolase inhibitors: coupling enzyme system | coupling enzyme system counterscreen, AmpLite Red fluorescence | activity change, negative = inhibition, % at 58.2 µM, hits read low | 0.67% of 290,000 active; in the data active means activity change below about -30%
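Coupling enzymes only (glyceraldehyde-3-phosphate) + compound, at 57.5 uM final, 10 min RT; add substrate/coupling/AmpLite Red mix, 20 min RT; fluorescence ex 525/em 598 nm. Actives flag coupling-system interference.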
Tau fibril ThT: inhibitors of human tau fibril formation, thioflavin T binding; Potency, µM (top dose mostly 57.4 µM), inactives show top-dose activity, negative = inhibition, most hits filed as inhibitors; recombinant tau K18 P301L (four-repeat tau fragment), heparin-induced fibrillization, ThT fluorescence; P10636; 2.1% of 270,000 active; AID 1460; further: potency means the concentration at half of the fitted maximal effect; nearly all actives have a fitted effect of over 55% in size
Target sequence (P10636 561-689 P618L limits assumed): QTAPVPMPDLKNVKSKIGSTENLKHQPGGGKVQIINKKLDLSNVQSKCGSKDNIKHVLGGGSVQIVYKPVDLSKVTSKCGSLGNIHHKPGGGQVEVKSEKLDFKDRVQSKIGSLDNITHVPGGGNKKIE
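In this qHTS, human K18 P301L tau is incubated with compound and heparin for 6 hr at 37 C, and Thioflavin T fluorescence then reports fibril load.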
Sfp inh: blocks B. subtilis Sfp PPTase activity; Q9F4F7; Biochemical Sfp PPTase activity, qHTS; Potency, µM, inactives show largest response in the series, negative = inhibition, actives largely listed as inhibitors; 3.5% of 310,000 active;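 further: the enzyme is Sfp with the accession as filed and its product quenches rhodamine fluorescence; potency means the concentration at half of the fitted maximal effect; 0% = enzyme reaction without inhibitor and -100% = no enzyme wells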
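Buffer: 50 mM Hepes-Na pH 7.6, 10 mM MgCl2, 0.01% Nonidet P-40, 0.01% BSA. Enzyme 15 nM, pre-exposed to compound 15 min; substrates then added and fluorescence change tracked over 30 min.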
Tau fibril FP: tau fibrillization inhibition (FP); 0.39% of 280,000 active; P10636; Potency, µM (top dose mostly 57.7 µM), inactives show at the top dose activity, negative = inhibition, actives largely listed as inhibitors; AID 1468; K18 P301L tau heparin fibrillization, Alexa594 FP, 6 h; further: potency means the concentration at half of the fitted maximal effect; nearly all actives have a fitted effect of over 55% in size
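Compound effects on tau fibrillization are measured by Alexa 594 fluorescence polarization (ex 555, em 632 nm). K18 P301L tau is used at 15 uM with 0.24 uM labeled tracer, and 20 uM heparin induces aggregation over 6 hr at 37 C.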
* hit, by the source's call; [ ] = remark or other dose. Unless noted, the call rests on the fitted dose curve; in most records, active means well fitted curve in the direction sought with a large enough effect; inconclusive means small, poorly fitted or top-dose-only effect, or another doubt; inactive means no such curve, though single readings can be large; an effect the other way counts as inactive or inconclusive. Unless noted, on the % scale 0 is the no-effect control and ±100 the full control effect.

Screening O=C(Oc1ccc(Br)cc1C(=S)N1CCOCC1)c1ccc([N+](=O)[O-])cc1[N+](=O)[O-] returned G9a block 8.9µM*, Coupling enz -18 and Sfp inh 50µM*.
Cc1cc(C)n2nc(-c3ccsc3-n3c(C)ccc3C)cc2n1 was read as Tau fluor cs -14%, G9a block 50µM*, Coupling enz 0, Tau fibril ThT inconclusive, Sfp inh 50µM* and Tau fibril FP -1%.
For CCNC(=O)c1c(N)sc2c1CCCCC2 the results were Tau fluor cs -19%, G9a block inconclusive, Coupling enz -9, Tau fibril ThT 32µM*, Sfp inh 35µM* and Tau fibril FP inconclusive.
`Cc1ccc(NC(=O)CN2C(=O)N/C(=C/c3ccc(N4CCOCC4)cc3)C2=O)cc1` gave Tau fluor cs -20%, G9a block 30%[59 µM], Coupling enz 0, Tau fibril ThT 1%, Sfp inh 12% and Tau fibril FP inconclusive.
Cc1ccc(Sc2ccc(N3CCCC(C(=O)Nc4ccc(Br)cc4)C3)nn2)cc1 (stereo not drawn) was read as Tau fluor cs -21%, G9a block 0%[59 µM], Tau fibril ThT -1% and Tau fibril FP 2%.
`CN(CC(=O)O)Cc1nc2ccccc2[nH]1` gave Tau fluor cs -7%, G9a block 1.3µM*, Coupling enz -3, Tau fibril ThT -12%, Sfp inh 89µM* and Tau fibril FP 2%.
Screening COC(=O)c1cn[nH]c1NC(=S)Nc1ccc(Cl)c(Cl)c1 returned Tau fluor cs -18%, G9a block 5%[59 µM], Coupling enz 1, Tau fibril ThT -2%, Sfp inh 56µM* and Tau fibril FP inconclusive.
For COc1cc(C(=O)OCC(=O)NCc2ccco2)cc(OC)c1OC the results were Tau fluor cs -10%, G9a block -26%, Coupling enz 3, Tau fibril ThT inconclusive, Sfp inh -3% and Tau fibril FP -7%.
For CCOC(=O)C1=C(O)/C(=C/c2cc(OC)c(OC)c(OC)c2)N=C1C the results were Tau fluor cs -6%, G9a block 9%[0.0925 µM], Tau fibril ThT inconclusive, Sfp inh 89µM* and Tau fibril FP -2%.
For CCN(CC)S(=O)(=O)c1ccc(Cl)c(C(=O)OC2CC(C)OC2=O)c1 (stereo not drawn) the results were G9a block 13%, Coupling enz -1 and Sfp inh 14%.
Screening CCOc1ccccc1C1CC(=O)Nc2c1c(=O)n(C)c1ncnn21 (stereo not drawn) returned Tau fluor cs -6%, G9a block inconclusive, Tau fibril ThT 1% and Tau fibril FP -10%.
Screening COc1ccc2[nH]c(=O)c(CN(Cc3cccs3)C(=S)Nc3ccccc3)cc2c1 returned Tau fluor cs inconclusive, G9a block -45%[59 µM], Coupling enz -1, Tau fibril ThT 0%, Sfp inh 9% and Tau fibril FP inconclusive.
For COc1ccc(-c2nc(CCl)cs2)cc1 the results were Tau fluor cs -1%, G9a block 25µM*, Coupling enz 1, Tau fibril ThT -17%, Sfp inh 5% and Tau fibril FP -1%.
COc1ccc(/C=N/Nc2snc(SC)c2C#N)cc1OC was read as Tau fluor cs 11µM*[quencher], G9a block -11%[0.0925 µM], Tau fibril ThT 14µM*, Sfp inh inconclusive and Tau fibril FP inconclusive.
NCc1ccccc1Sc1ccccc1CO was read as G9a block -28%[12.7 µM] and Sfp inh -16%.
CC(=O)OCc1nc2ccccc2s1 was read as Tau fluor cs -10%, G9a block 73%[59 µM], Coupling enz 2, Tau fibril ThT -14%, Sfp inh 26% and Tau fibril FP 2%.
For COc1cccc(NC(=O)C2CCN(S(=O)(=O)c3ccc4[nH]c(=O)ccc4c3)CC2)c1 the results were G9a block 31%, Coupling enz -1 and Sfp inh 9%.
Screening O=C(NN1C(=O)/C(=C\c2ccc(O)c([N+](=O)[O-])c2)SC1=S)c1ccccc1Cl returned Tau fluor cs inconclusive, G9a block 4µM*, Coupling enz 8, Tau fibril ThT 3.2µM*, Sfp inh -4% and Tau fibril FP 14%.
Screening CCN(CC)C(=O)c1ccc2c(=O)n(Cc3cccc(Br)c3)c(=S)[nH]c2c1 returned G9a block -3%, Coupling enz 0 and Sfp inh 9%.
CCOC(=O)C1=C(C)NC(=O)NC1c1ccc([N+](=O)[O-])o1 (stereo not drawn) was read as Tau fluor cs -1%, G9a block 1%[59 µM], Coupling enz 3, Tau fibril ThT -5%, Sfp inh 7% and Tau fibril FP -3%.
Screening CCOc1ccc(CNC(=O)c2cc3ccccn3n2)cc1OC returned Tau fluor cs -8%, G9a block -22%[59 µM], Tau fibril ThT -7% and Tau fibril FP 0%.
`O=C(CC1N=C2c3ccccc3N=C(SCc3ccccc3Cl)N2C1=O)NCCc1ccccc1` (stereo not drawn) gave Tau fluor cs -9%, G9a block -4%[59 µM], Tau fibril ThT -14% and Tau fibril FP 8%.
Screening O=C(CSc1nc2c(c(=O)[nH]1)CCC2)Nc1cc(C(F)(F)F)ccc1Cl returned Tau fluor cs -14%, G9a block inconclusive, Tau fibril ThT -12% and Tau fibril FP 2%.
`O=C(NN1CCOCC1)c1ccc(F)cc1` gave G9a block -8%, Coupling enz 1 and Sfp inh 8%.
Screening Clc1ccc(Cn2ccc3ccccc32)cn1 returned G9a block 17%[2.33 µM], Coupling enz -1 and Sfp inh 7%.
Screening O=C(NC(=S)Nc1c(F)cc(F)cc1Br)c1ccc2c(c1)OCCO2 returned Tau fluor cs -19%, G9a block inconclusive, Coupling enz 0, Tau fibril ThT -4%, Sfp inh -13% and Tau fibril FP inconclusive.
`S=c1[nH]nc(Cc2c[nH]c3ccccc23)o1` gave Tau fluor cs -11%, G9a block 1.6µM*, Coupling enz -1, Tau fibril ThT -22%, Sfp inh -10% and Tau fibril FP -1%.
Nc1n[nH]c(C2CCCCC2)n1 was read as Tau fluor cs -8%, G9a block 11%, Coupling enz 5, Tau fibril ThT -6%, Sfp inh 6% and Tau fibril FP 5%.
